Assay results from PubChem BioAssay (NCI).
The panel holds about 83,000 compounds, 20% with a hit somewhere; the sample as a whole holds those more often.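 Step 1: grow cells in 96-well plates. Step 2: add test compound at a single concentration. Step 3: incubate 48 h. Step 4: record percent growth.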 A number with no mark means an inactive call. The source made the active and inactive calls.

tested on: HOP-62 NSCLC; assay: NCI-60 one-dose screen, 48 h (100 = growth as untreated, 0 = no growth, -100 = all killed); conditions: 10 µM unless noted
Method: Growth inhibition of the HOP-62 human Non-Small Cell Lung tumor cell line is measured as a screen for anti-cancer activity. Cells are grown in 96 well plates and exposed to the test compound for 48 hours. Compounds are tested at a single concentration, which is 10^-5 M for most compounds. The reported endpoint is percent growth (GI% or GIPRCNT), where numbers from 0 - 100% represent growth inhibition, and numbers from -100% - 0 represent cell death. For example, a value of 40 represents 60% growth inhibition. A value of 0 means no net growth occurred over the course of the experiment. A value of -40 indicates 40% of cells at the beginning of the experiment died by the end of the experiment. A value of -100 means all cells are dead at the end of the experiment.
NCI-60 Human Tumor Cell Lines Screen was performed using the standard one-dose NCI protocol, which is described in more detail at https://dtp.cancer.gov/discovery_development/nci-60/default.htm.
Compounds with GIPRCNT values below 10 were considered active. Activity score was based on GIPRCNT using the following formula: […]
Score is 0 for GIPRCNT values of 100 or above, 50 for GIPRCNT values of 0, and 100 for GIPRCNT values of -100.

Row | SMILES | growth
1 | Cc1ccc2c(n1)C(=O)C(Cl)=C(Nc1ccccc1C(C)C)C2=O | 90.8%
2 | COc1nc2ccc(C)cc2cc1-c1nc2c(cnn2-c2ccccc2)c(=O)[nH]1 | 70.9%
3 | COc1cc(C(=O)/C=C/c2c(Cl)nc3sccn23)cc(OC)c1OC | 83.3%
4 | c1ccc2c(-c3nc(-c4c[nH]c5ccncc45)cs3)c[nH]c2c1 | 49.3%
5 | CCOC(=O)Cn1c(C)c(/C=N/NC(=O)c2cc3c(ccc4ccccc43)o2)c2ccccc21 | 26.5%
6 | Brc1ccc2[nH]cc(-c3nc(-c4c[nH]c5ccncc45)cs3)c2c1 | -79.1% (active)
7 | CC1=C(SCCC(=O)OC(C[Se]C2=C(C)C(=O)c3ccccc3C2=O)C(=O)NC(C)(C)C)C(=O)c2ccccc2C1=O (stereo not given) | -65.4% (active)
8 | Cc1cc(=O)[nH]c(=O)n1Cc1cn(-c2c3ccccc3nc3ccccc23)nn1 | 95.6%
9 | O=C1CCC/C=C\C[C@H]2C=CC(=O)/C2=C/C[C@H](CCc2cccc(C(F)(F)F)c2)O1 | -73.7% (active)
10 | O=C(Nc1ccc(Cl)cc1F)c1ccccc1O | 42.6%
11 | O=c1c2cc(C(F)(F)F)ccc2sc2c(NCCCNCCO)nc3ccccc3c12 | 40.7%
12 | Cc1nn(-c2ccccc2)c(-n2ccnc2)c1/C=N/Nc1nc(-c2ccc(F)cc2)cs1 | 98.8%
13 | O=C(Nc1ccc(I)cc1F)c1cc(I)ccc1O | 16.8%
14 | COc1ccc2[nH]c(-c3ccccc3)c(/C=C(\C#N)S(=O)(=O)c3ccccc3)c2c1 | 79.1%
15 | Cc1ccc(-c2nc3c(c(-c4ccccc4)nn3-c3ccccc3)c(-c3ccc(O)cc3)c2C#N)cc1 | 40%
16 | Cc1cccc2c3c(sc12)C(c1ccc(F)cc1)C(C#N)=C(N)O3 (stereo not given) | 33.2%
17 | CC1(C)C2CC1C1(/C=N\Nc3ccccc3)C(C2)C(C#N)(C#N)C1(C#N)C#N (stereo not given) | 86.1%
18 | COc1ccc(-c2csc(NC(=O)N3CCN(c4cc5c(cc4F)c(=O)c(C(=O)O)cn5C4CC4)CC3)n2)cc1 | 20%
19 | O=C(N/N=C/[C@H](O)[C@@H](O)[C@@H](O)[C@H](O)CO)c1ccc(NC(=O)c2cccnc2)cc1 | 113%
20 | O=C(S)CNC(=O)c1ccccc1 | 92.7%

Row | SMILES | growth
21 | COc1ccc2nc(NCCCNCCO)c3sc4ccc(F)cc4c(=O)c3c2c1 | 74%
22 | COc1cc(C(=O)c2cnc(-c3cccc4[nH]ccc34)[nH]2)cc(OC)c1OC | 33.8%
23 | COc1cc(-c2nc3sccn3c2-c2ccnc(NCCCNS(=O)(=O)c3ccc(F)cc3)n2)ccc1F | 90.2%
24 | c1ccc2c(c1)Nc1ccncc1S2 | 98.2%
25 | Cc1cc(O)c(C2=NN(c3ccc(S(N)(=O)=O)cc3)C(c3ccccc3O)C2)cc1Cl (stereo not given) | -3.51% (active)
26 | CCCCN(C)N=Nc1ccc(C(N)=O)cc1 | 122%
27 | Cc1ccc(-c2nn(C)c(=O)c3noc(-c4ccc(C)cc4)c23)cc1 | 28.1%
28 | NC1=C(c2nn[nH]n2)C(c2ccccc2Cl)c2ccc3ccccc3c2O1 (stereo not given) | 66.5%
29 | OC(COc1ccccc1Cl)CN1CCN(c2cccc(Cl)c2)CC1 (stereo not given) | 119%
30 | O=C(O)c1cn(C2CC2)c2cc(N3CCN(C(=O)Nc4nc(-c5ccc(Cl)cc5)cs4)CC3)c(F)cc2c1=O | 20.5%
31 | COc1cc(C(=O)N2N=C(c3ccc(S(C)(=O)=O)cc3)CC2c2ccco2)cc(OC)c1OC (stereo not given) | 67.3%
32 | COC(=O)Nc1ccc(-c2nc(-c3cccc(OC)c3)c(-c3ccnc(Br)c3)[nH]2)cc1 | 59.4%
33 | O=C(/C=C/c1sc(Cl)nc1Cl)c1ccc(F)cc1 | 95.6%
34 | O=CN(SSN(C=O)C1CCCCC1)C1CCCCC1 | 95.4%
35 | O=C(Nc1ccc(F)cc1F)c1cc(F)ccc1O | 16.4%
36 | COc1cccc(-c2nc(-c3ccc(NC(=O)c4ccccc4)cc3)[nH]c2-c2ccnc(Br)c2)c1 | 4.28% (active)
37 | C/C(=N/NC(N)=S)c1sc(Nc2cccc(Cl)c2)nc1C | 102%
38 | O=C(CCOCCNC(=O)COc1ccc2c(c1)OCC(c1ccc(F)cc1)C2=O)NCCCC(O)(P(=O)(O)O)P(=O)(O)O (stereo not given) | 105%
39 | CS(=O)(=O)N(c1cc(-c2ccc3ncnc(Nc4ccc(F)c(Cl)c4)c3c2)cnc1Cl)S(C)(=O)=O | 42%
40 | CN(C)c1ccc2nc3ccc(=[N+](C)C)c([N+](=O)[O-])c-3sc2c1 | 64.2%
